Reference: PubChem BioAssay (EPA / NIEHS)
Calls of active or inactive are those of the source. How the source made its calls: active means hit-call score of the fitted dose curve at least 0.9, where 1 is the maximum; inactive means score below 0.9.

Assay: ATG_FoxO_CIS: Attagene CIS-FACTORIAL HepG2 Assay for human Forkhead box O (FoxO) (AID 2282943)
Settings: HepG2 Attagene cis-reporter, FoxO element, mRNA; actives raise or lower the signal
Description: ATG_CIS is a cell-based, multiplexed-readout assay that uses HepG2, a human liver cell line, with measurements taken at 24 hours after chemical dosing in a 24-well plate.ATG_FoxO_CIS is one of 52 assay component(s) measured or calculated from the ATG_CIS assay. It is designed to make measurements of mRNA induction, a form of inducible reporter, as detected with fluorescence intensity signals by Reverse transcription polymerase chain reaction (RT-PCR) and Capillary electrophoresis technology.Data from the assay component ATG_FoxO_CIS was analyzed into 1 assay endpoint. This assay endpoint, ATG_FoxO_CIS, was analyzed with bidirectional fitting relative to DMSO as the negative control and baseline of activity. Using a type of inducible reporter, measures of mRNA for gain or loss-of-signal activity can be used to understand the reporter gene at the transcription factor-level as they relate to the gene FOXO1 and FOXO3. Furthermore, this assay endpoint can be referred to as a primary readout, because this assay has produced multiple assay endpoints where this one serves a reporter gene function. To generalize the intended target to other relatable targets, this assay endpoint is annotated to the dna binding intended target family, where the subfamily is forkhead box protein.
Human liver HepG2 cells are transiently transfected with multiple reporter transcription units (MRTUs) in 6-well plates using FuGene 6 reagent (Roche; 3 ml FuGene/1 mg DNA). The MRTU constructs are regulated by a cis-regulating element (promoter). […] A major difference between the CIS and TRANS system is that in CIS activities of endogenous TFs are measured, whereas the TRANS assay evaluates changes in activities of exogenous, chimeric NR-Gal4 proteins. […] At the end of 24 hour incubation, total RNA was isolated using TriZol reagent (Invitrogen). The isolated RNA is then reverse-transcribed using oligo(dT) primer and Mo-MLV reverse transcriptase (Invitrogen) with DNAse I (Ambion) treatment for 30 min. The one-tenth of the produced cDNA was amplified by PCR using Taq DNA polymerase (Invitrogen) and two reporter sequence-specific primers. The PCR products were fluorescently labeled by primer extension with 6-arboxyfluorescein (6-FAM) 5'-labeled reporter sequence-specific primer (2 min at 95 C, 20 s at 68 C and 10 min at 72 C) and these products were digested with 5U of HpaI (New England Biolabs) for 2h at 37 C. The fragments were purified using Qiaquick PCR columns (Qiagen), analyzed on an ABI 3130xL genetic analyzer (Applied Biosystems) with peak positions identified by using a set of X-rhodamine (ROX)-labeled MapMarker1000 molecular weight standards (BioVentures). The raw capillary electrophoresis data was processed using Attagraph software (Attagene).

Structure (SMILES)	AC50	outcome
C=CC(=O)OCCC#N	100 µM (active)	–
CN1C(=O)c2ccccc2C1=O	–	inactive
C[C@H](CCC(=O)NCC(=O)O)[C@H]1CC[C@H]2[C@@H]3[C@H](O)C[C@@H]4C[C@H](O)CC[C@]4(C)[C@H]3C[C@H](O)[C@]12C	–	inactive
C=C1CC[C@H](O)C/C1=C/C=C1\CCC[C@]2(C)[C@@H]([C@H](C)/C=C/[C@H](C)C(C)C)CC[C@@H]12	–	inactive
CCCC(O)C(O)CO (stereo not given)	–	inactive
CCCCOCC	–	inactive
CCCCCCOC(=O)CCC	–	inactive
O=C(O)c1cc(C(=O)O)cc([N+](=O)[O-])c1	–	inactive
Cc1cc(CCC(=O)OCCOCCOCCOC(=O)CCc2cc(C)c(O)c(C(C)(C)C)c2)cc(C(C)(C)C)c1O	–	inactive
CCCCCCCC(=O)OCCCCCC	–	inactive
CC(=O)O[C@@H]1C[C@@H]2CC[C@@]1(C)C2(C)C	–	inactive
CS(C)=O	–	inactive
O=c1c(O)c(-c2ccc(O)cc2)oc2cc(O)cc(O)c12	–	inactive
CC(C)C[C@H](NC(=O)OCC1c2ccccc2-c2ccccc21)C(=O)O	–	inactive
CC(=O)CC(=O)Nc1ccccc1	–	inactive
CC(Oc1cc(Cl)ccc1Cl)C(=O)O (stereo not given)	–	inactive
CCCCCC(=O)CC	–	inactive
CC(=O)c1ccccn1	–	inactive
CCCCCCCCN1CCCC1=O	–	inactive
CC(CN=Cc1ccccc1O)N=Cc1ccccc1O (stereo not given)	–	inactive

Structure (SMILES)	AC50	outcome
CC1(C)COCN1	–	inactive
CC(=O)O[C@@H]1CC2CCC1(C)C2(C)C (stereo not given in full)	–	inactive
CC(C)(C)c1ccc(C(=O)O)cc1	–	inactive
[Cl][Au]([Cl])[Cl]	–	inactive
CCCCC(CC)(CO)CO	–	inactive
Nc1ccc2c(O)cc(S(=O)(=O)O)cc2c1	–	inactive
CCCCC1(COC(=O)CCC(=O)O)C(=O)N(c2ccccc2)N(c2ccccc2)C1=O	–	inactive
CCCOCCO	–	inactive
CC(C=O)Cc1ccc(C(C)(C)C)cc1 (stereo not given)	–	inactive
CCCCCCC(O)CCCCCCCCCCC(=O)O (stereo not given)	–	inactive
Cc1ccc(S(=O)(=O)Oc2ccc(N=Nc3ccc(-c4ccc(N=Nc5c(O)ccc6cc(S(=O)(=O)O)cc(S(=O)(=O)O)c56)c(C)c4)cc3C)cc2)cc1	–	inactive
CSCCC=O	–	inactive
OCCc1ccccc1	–	inactive
O=C(Nc1ccc2c(c1)Cc1ccccc1-2)C(F)(F)F	–	inactive
CC(C)=CCCC(C)CC(=O)O (stereo not given)	–	inactive
CS(=O)(=O)c1ccc(C2=C(c3ccccc3)C(=O)OC2)cc1	–	inactive
Cc1occc(=O)c1OC(=O)C(C)C	–	inactive
C=CCCC(=O)/C=C/C1C(C)=CCCC1(C)C (stereo not given)	–	inactive
CCC(C)=O	–	inactive
CC(C)CCCCCCCCCCCCCCC(=O)O	–	inactive
